Only some compounds are listed: those with a hit (about 3.6% of all), similar ones and a draw of the others.
HEK293 cAMP cs: qHTS Assay for Agonists of the Thyroid Stimulating Hormone Receptor: Activators of Intracellular cAMP Concentrations in Parental HEK 293; 73,000 compounds, 2.5% hits; AID 938, 2007; parental HEK293 CNG cAMP sensor, membrane potential fluorescence; Potency, µM (titrated, usually from 57.1 µM), hits mostly activators; also: nearly all actives have a fitted effect of over 55% in size
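Parental HEK 293 cells stably expressing a cAMP-gated CNG channel were loaded with membrane potential dye containing 100 uM RO 20-1724 for 60 min. Compound added for 30 min; depolarization read as fluorescence intensity at 590 nm.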
IkB signaling: IkB Signaling; Potency, µM (top dose mostly 57.1 µM); AID 445, 2006; 110,000 compounds, 0.04% hits; ABC-DLBCL IkBa-CBG/CBR dual luciferase ratio, 4 h; response scale: scaled: untreated 0%, proteasome inhibitor 100%; active = well fitted curve in the direction sought with a large enough effect in the signal ratio, not every such curve was filed as active; inconclusive = small, poorly fitted or top-dose-only effect, or a change in a side signal; the % refers to the signal ratio;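 also: the direction sought is a rising ratio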
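In this assay, an IκBα–CBG68 fusion accumulates when IKK-driven degradation is blocked; native CBR normalizes for cell number. OCI-Ly3 cells were treated 4 h with compound and doxycycline, then green and red light read after Chroma-Glo addition.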
CRE-bla Fsk: Cell signaling CRE-BLA (Fsk stim). CHO CRE-bla reporter (cAMP response element driving beta-lactamase), forskolin EC10, beta-lactamase ratio. Potency, µM (titrated, usually from 38.2 µM), actives largely listed as activators. 71,000 compounds, 2.5% hits. AID 662, 2007; active = well fitted activation curve with a large enough effect in the signal ratio, with a control signal flat, not every such curve was filed as active; inconclusive = small, poorly fitted or top-dose-only effect, or effect the other way, or a change in a side signal; the % refers to the signal ratio
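Modulation of forskolin signalling: compounds in titration series added with EC10 NKH 477 to CHO cells carrying a CRE-driven beta-lactamase reporter, 3 h, 37C. CCF4 FRET ratio (460/530 nm, ex 405 nm) gives %activity and AC50.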
ERK AVP inh: qHTS Assay for Inhibitors of the ERK Signaling Pathway using a Homogeneous Screening Assay; Potency, µM (series often up to 57.5 µM), hits mostly inhibitors; 72,000 compounds, 0.99% hits; AID 995, 2007; HEK293-V1b, vasopressin-stimulated pERK AlphaScreen; also: nearly all actives have a fitted effect of over 55% in size
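V1b-HEK293 cells; cpd 30 min 37C; 25 nM vasopressin 5 min; lyse 10 min; AlphaScreen beads 5 hr RT. Normalized to DMSO basal and 25 nM vasopressin; AC50 by Hill fit.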
TSHR ag: qHTS Assay for Agonists of the Thyroid Stimulating Hormone Receptor; Thyrotropin receptor (Homo sapiens), P16473; HEK293-CNG-TSHR cells (CNG channel as cAMP sensor), membrane potential dye, cAMP; Potency, µM (series often up to 57.1 µM), usual class: activators; 73,000 compounds, 0.48% hits; AID 926, 2007; active = well fitted activation curve with a large enough effect in the main read-out, with a control signal flat, not every such curve was filed as active; inconclusive = small, poorly fitted or top-dose-only effect, or a change in a side signal; inactive = no such curve, though single readings can be large or run the other way; reference of the percent scale not stated here;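 also: the control signal comes from parental cells without the receptor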
Target sequence (P16473 whole entry, looked up): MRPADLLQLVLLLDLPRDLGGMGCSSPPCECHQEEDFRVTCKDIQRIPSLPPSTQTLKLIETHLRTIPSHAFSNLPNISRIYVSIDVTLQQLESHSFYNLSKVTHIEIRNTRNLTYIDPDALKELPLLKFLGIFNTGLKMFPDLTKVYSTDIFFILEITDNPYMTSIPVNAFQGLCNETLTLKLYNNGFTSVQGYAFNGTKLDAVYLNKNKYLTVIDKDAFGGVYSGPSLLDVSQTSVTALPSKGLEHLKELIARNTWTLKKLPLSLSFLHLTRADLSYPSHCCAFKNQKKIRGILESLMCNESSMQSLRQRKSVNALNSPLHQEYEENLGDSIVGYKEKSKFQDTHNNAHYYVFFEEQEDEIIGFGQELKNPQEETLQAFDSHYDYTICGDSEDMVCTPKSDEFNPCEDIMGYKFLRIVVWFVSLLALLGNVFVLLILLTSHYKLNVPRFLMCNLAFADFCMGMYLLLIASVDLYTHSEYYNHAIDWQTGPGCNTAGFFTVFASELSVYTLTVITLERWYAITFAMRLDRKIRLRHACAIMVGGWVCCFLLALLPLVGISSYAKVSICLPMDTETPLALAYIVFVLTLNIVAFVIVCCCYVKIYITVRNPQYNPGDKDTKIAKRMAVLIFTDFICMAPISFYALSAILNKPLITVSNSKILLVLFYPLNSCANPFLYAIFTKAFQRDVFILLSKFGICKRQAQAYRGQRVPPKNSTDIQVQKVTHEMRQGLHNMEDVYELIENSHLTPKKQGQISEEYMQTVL
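cAMP rise detected as CNG-channel membrane depolarization by fluorescent dye (emission 590 nm), 30 min after compound, following 60 min dye loading containing 100 uM RO 20-1724 at room temperature. Cells: TSHR/CNG HEK 293, with parental CNG HEK 293 as control.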
Numbers stand for hits; – = inactive; ? = inconclusive; · = no result shown; [ ] = remark or other dose. Unless noted, calls follow the shape of the dose curve; as a rule, active = well fitted curve in the direction sought with a large enough effect; inconclusive = small, poorly fitted or top-dose-only effect, or another doubt; inactive = no such curve, though single readings can be large; an effect the other way counts as inactive or inconclusive.

SMILES	HEK293 cAMP cs	IkB signaling	CRE-bla Fsk	ERK AVP inh	TSHR ag
COC(=O)c1c(C#N)c(N)nc2c1CCC2	–	–	2µM	–	–
N#Cc1c(-c2cccs2)cc(-c2ccccn2)nc1N	–	–	–	–	–
N#Cc1c(C(F)(F)F)cc(-c2ccco2)nc1SCc1ccccn1	31.6µM	–	?	–	?
c1ccc(Cc2nnc3sc(-c4ccco4)nn23)cc1	–	–	–	·	–
Cn1cccc1Cc1nnc(SCC(=O)N2CCc3ccccc32)n1CCc1ccccc1	–	–	–	16µM	–
COc1ccc2c(=O)cc(-c3ccncc3)oc2c1OC	–[11.4 µM]	?	–[7.6 µM]	–[11.5 µM]	–[11.4 µM]
COCCn1c(=O)c(-c2cccc(Cl)c2)nc2cncnc21	–	–[11.4 µM]	?	–	–
CCc1ccc(NC(=O)N(CCCN2CCOCC2)C(C)c2cc3cccc(OC)c3o2)cc1 (stereo unspecified)	–	?	?	–	–
O=c1c2[nH]c3ccc(Br)cc3c2ncn1CCCn1ccnc1	–	–	10µM	–	–
CC(C)=CC(=O)N1CCCc2ccccc21	–	–	–	–	–
Brc1ccc(OCCOCCN2CCOCC2)cc1	–	–	–	–	25µM
COc1ccc(C2=NOC(C(=O)Nc3cc(C)nn3-c3ccccc3)C2)cc1OC (stereo unspecified)	–	–	2.5µM	?	–
O=c1c(-c2ccc(Cl)cc2)nc2cnc(N3CCOCC3)nc2n1Cc1ccc(F)cc1	–	–[11.4 µM]	6.31µM	–	–
CC1(C)Oc2cc3c(cc2O1)OC(C)(C)O3	3.2µM	·	·	–[11.5 µM]	?
c1cn(-c2ccnc(-c3ccc4c(c3)OCO4)n2)cn1	–	–[11.4 µM]	?	20µM	–
N#Cc1nc(Cc2ccccc2)oc1N1CCC(Cc2ccccc2)CC1	?	–	?	–	?
Cc1cc(C#N)c(C)n1-c1cc(C(F)(F)F)ccc1N1CCOCC1	12.6µM	–	–	–	?
Cc1cc(C(=O)CSc2nncs2)c(C)n1-c1ccc2c(c1)OCO2	?	?	–	32µM	?
COc1ccc(Nc2cc(C(=O)NCCCN(C)C3CCCCC3)c3ccccc3n2)cc1	·	–	·	·	·
CC(=O)C1C(=O)CC(C)(O)C(C(C)=O)C1c1ccc(N(C)C)cc1 (stereo unspecified)	–	–	–	–	–
COc1ccccc1NC(=O)c1oc2ccccc2c1NC(=O)c1cc(OC)c(OC)c(OC)c1	–	–	1.3µM	–	–
c1ccc2sc(SCN(C3CCCCC3)C3CCCCC3)nc2c1	–[11.4 µM]	–[11.4 µM]	–[7.6 µM]	–[11.5 µM]	–[11.4 µM]
N#Cc1c(SCC(N)=O)nc2c(c1-c1ccc(O)cc1)CCCC2	–	–	?	–	–
O=C(C1CC1)n1cc(C(=S)N2CCOCC2)c2ccccc21	–	–	?	?	–
CCOc1ccc(Nc2oc(-c3ccco3)nc2C#N)cc1	–	–	?	–	–
SMILES	HEK293 cAMP cs	IkB signaling	CRE-bla Fsk	ERK AVP inh	TSHR ag
O=c1cc(-c2ccccc2)n2c(SCc3c(F)cccc3Cl)nnc2[nH]1	·	–	·	·	·
CC(C)N1CCc2c(sc(NC(=O)c3ccc(S(=O)(=O)N4CCOCC4)cc3)c2C(N)=O)C1	–	–	–	·	–[11.4 µM]
Cc1ccc(-c2cc(C(F)F)n3ncc(C(=O)N4CCN(c5ccccn5)CC4)c3n2)cc1	32µM	?	–	–	?
CCOC(=O)c1c(N)sc(C(N)=O)c1C	–	–	–	12.6µM	–
O=C(O)c1ccc2cc[nH]c2c1	–	–	0.2µM	–	–
N#Cc1c(N)n(CCCN2CCOCC2)c2nc3ccccc3nc12	–	–	13µM	–	–
CCCCCc1c(C)nc(Nc2nc(C)c3cc(OC)ccc3n2)[nH]c1=O	10µM	–	–	–	?
CCc1c(C)c2cc(Cl)c(O)c(CN(C)C)c2oc1=O	–	–	10µM	–	–
c1ccc(Cn2nnc3c(N4CCOCC4)ncnc32)cc1	–	–	10µM	–	–
O=c1c(-c2ccc(F)cc2)nc2cnc(N3CCOCC3)nc2n1C[C@H]1CCCO1	–	–[11.4 µM]	1µM	–	–
Cc1cc(N2CCOCC2)c2c(N)c(Br)cc(C)c2n1	–[11.4 µM]	–	0.79µM	?	–[11.4 µM]
Cc1cccc(C)c1NC(=O)CSc1nc2ccccc2c2nc(CCc3c(C)n[nH]c3C)nn12	·	–	·	·	·
COc1ccc(-c2noc(CCN3C(=O)c4ccccc4C3=O)n2)cc1OC	–	–	3.2µM	?	–
COc1ccc(-n2c(=O)c(-c3cccc(C#N)c3)nc3cnc(N4CCNCC4)nc32)cc1	?	–[11.4 µM]	10µM	?	?
COc1ccc(-c2nc(C#N)c(NC(C)c3ccccc3)o2)cc1OC (stereo unspecified)	–	?	?	16µM	–
Cc1nn(S(=O)(=O)c2ccc(F)cc2)c(C)c1S(=O)(=O)N1CCCCCC1	·	–	·	·	·
Cn1ccc2c(OCC(=O)Nc3ccc([N+](=O)[O-])cc3)cccc2c1=O	·	–	·	·	·
Cn1cccc1Cc1nnc(SCC(=O)N2CCCC2)n1CCc1ccccc1	–	–	–	?	–
CCOC(=O)c1c(C)n(OCc2ccccc2)c2ccc3nonc3c12	10µM	–	10µM	–	?
CCOc1ccccc1N1CCN(S(=O)(=O)c2cccs2)CC1	10µM	–	–	–	?
Cc1ccc(CNC(=O)C2CCN(S(=O)(=O)Cc3ccccc3)CC2)cc1	·	–	·	·	·
CCOCCN1CCN(c2c3c(nc4cc(-c5ccc(F)cc5)nn24)CCC3)CC1	–	?	–	–	–
COC(=O)Cn1cnc2c(nnn2-c2ccc(C)cc2)c1=O	–[2.29 µM]	–	–	–	–
Cn1c(=O)c(-c2ccc(Cl)cc2)nc2cnc(Oc3ccccc3)nc21	–	–[11.4 µM]	3.2µM	–	–
O=C(Nc1nnc(S(=O)(=O)N2CCCCCC2)s1)c1ccccc1Br	·	–	·	·	·
CCc1c(C)nc2cc(-c3cc(OC)cc(OC)c3)nn2c1N1CCCC1	20µM	?	2.5µM	–	?
O=c1[nH]c2ccccc2c2nc3ccccn3c12	–	–	10µM	–	–
CCOc1ccc2[nH]c(=O)c(C(c3nnnn3Cc3ccco3)N3CCCC(C)C3)cc2c1 (stereo unspecified)	7.9µM	?	?	–	?
COCCn1c(=S)[nH]c2cc(C(=O)N3CCN(Cc4ccc5c(c4)OCO5)CC3)ccc2c1=O	–	–	?	–	–
Cc1cccc(N2CCN(CC(=O)NCC3CCCCC3)CC2)c1C	?	?	–	25.1µM	?

Bioassay records: PubChem BioAssay, National Center for Advancing Translational Sciences (NCATS)
